Compound activity: PubChem, Emory University Molecular Libraries Screening Center
This excerpt belongs to a sample that is enriched for hits.
14-3-3 PPI: modulators of human 14-3-3 gamma - Raf peptide interaction | P61981 | inhibition, % at 40 µM | FP, 14-3-3gamma / TMR-pS259-Raf peptide binding | 160,000 tested, 0.19% active; in the data active means inhibition above about 30%;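 further: 0% = protein plus tracer without compound and 100% = blank with tracer alone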
Target sequence (P61981 whole entry, looked up): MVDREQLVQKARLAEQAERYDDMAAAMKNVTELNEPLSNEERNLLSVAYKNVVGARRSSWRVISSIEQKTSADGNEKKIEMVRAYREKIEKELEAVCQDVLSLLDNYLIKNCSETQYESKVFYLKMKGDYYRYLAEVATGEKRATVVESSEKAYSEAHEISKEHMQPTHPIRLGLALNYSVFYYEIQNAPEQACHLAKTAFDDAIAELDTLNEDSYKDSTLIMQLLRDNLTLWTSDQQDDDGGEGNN
* = called active by the depositor; ! = not active in a repeat.

CCOC(=O)C1=C(CSc2nc(-c3ccncc3)ccc2C#N)OC(N)=C(C#N)C1c1cccnc1 (stereo unspecified) was read as 14-3-3 PPI -16.
Cc1csc(NC(=O)CSc2nc(-c3cccs3)cc(-c3cccs3)c2C#N)n1 was read as 14-3-3 PPI -26.
Screening Cc1cccn2c(=O)c3cc(C(=O)NC4CCCC4)c(=N)n(C(C)C)c3nc12 returned 14-3-3 PPI -3.
`Cc1cc(=O)n2[nH]c([N+](=O)[O-])nc2n1` gave 14-3-3 PPI -1.
Screening O=C1c2ccccc2C(=O)c2c1ccc1c(=O)o[nH]c21 returned 14-3-3 PPI 73*.
Screening CC(C(=O)NC1CCCCC1)N1C(=O)c2ccccc2C1=O (stereo unspecified) returned 14-3-3 PPI -4.
For COC(=O)c1ccc2c(c1)SC1=C(CCCC1=O)N2 the results were 14-3-3 PPI 33*.
For CC1CCCC(C)N1C(=O)c1ccc2c(c1NCCO)C(=O)c1ccccc1C2=O (stereo unspecified) the results were 14-3-3 PPI -268.
Screening CCc1ccc(OCC(=O)Nc2ccc(S(=O)(=O)Nc3nc(C)cc(C)n3)cc2)cc1 returned 14-3-3 PPI -5.
Screening Cc1ccc(NC(=O)c2[nH]ncc2[N+](=O)[O-])c(C)c1 returned 14-3-3 PPI 3.
For O=C(O)Cn1c2ccccc2c2nn3cc(-c4ccccc4)nc3nc21 the results were 14-3-3 PPI 119*.
For Cc1ccc(S(=O)(=O)Nc2ccc(Cl)cc2C(=O)c2ccccc2)cc1[N+](=O)[O-] the results were 14-3-3 PPI 3.
For O=C(CSc1nccn1-c1ccc(F)cc1)Nc1ccc(Br)cc1 the results were 14-3-3 PPI 4.
For Cc1cc(S(=O)(=O)N2CCCc3ccccc32)ccc1Cl the results were 14-3-3 PPI 0.
Screening CSc1ccc(OC(=O)c2ccccc2F)cc1 returned 14-3-3 PPI -5.
For CCOC(=O)C(CC(=O)O)N1CCCCC1 (stereo unspecified) the results were 14-3-3 PPI 36*.
`COCCNC(=O)c1c[nH]c2ccc(S(=O)(=O)N(C)c3ccc(F)cc3)cc2c1=O` gave 14-3-3 PPI -5.
For COc1ccc(C2=NN(C(=O)c3cc(OC)c(OC)c(OC)c3)C(c3ccccc3F)C2)cc1OC (stereo unspecified) the results were 14-3-3 PPI 10.
For O=C1c2ccccc2C2=Nc3ccccc3SC(c3cccc(Br)c3)C12 (stereo unspecified) the results were 14-3-3 PPI -17.
`Cc1cc(C)cc(-n2ccnc2SCC(=O)NC2CCCC2)c1` gave 14-3-3 PPI 31*.
For COC(=O)c1ccc(C2Nc3ccccc3S(=O)(=O)N2Cc2ccccc2)cc1 (stereo unspecified) the results were 14-3-3 PPI -2.
Screening CCOc1ccccc1NC(=O)CC1Sc2ccccc2NC1=O (stereo unspecified) returned 14-3-3 PPI -8.
For COc1cc(C(=O)Nc2ccc(Br)cc2)ccc1OCc1cccc(F)c1 the results were 14-3-3 PPI 0.
`C=CCN(c1ccccc1)S(=O)(=O)c1ccc2[nH]cc(C(=O)NCc3ccccn3)c(=O)c2c1` gave 14-3-3 PPI 0.
Screening COc1cccc(CNC(=O)CCS(=O)(=O)c2ccc3c(c2)CC(C)N3C(C)=O)c1 (stereo unspecified) returned 14-3-3 PPI 0.
Cc1cc(Cl)ccc1NC(=O)C(=O)NCc1ccncc1 was read as 14-3-3 PPI 1.
`CCC(=O)N1c2ccc(S(=O)(=O)CCC(=O)N3CCN(c4ccc(C(C)=O)cc4)CC3)cc2CC1C` (stereo unspecified) gave 14-3-3 PPI 0.
Cc1nc2cc(C(=O)O)ccc2n1-c1ccccc1 was read as 14-3-3 PPI -3.
`O=C(CNC(=O)c1ccc(Br)o1)OCC(=O)c1ccc(Cl)cc1` gave 14-3-3 PPI -3.
O=C(Oc1cccc2ccccc12)C1C2C=CC(C2)C1C(=O)Oc1cccc2ccccc12 (stereo unspecified) was read as 14-3-3 PPI 5.
CNc1c(C(=O)O)ccc2c1C(=O)c1ccccc1C2=O was read as 14-3-3 PPI -149.
Cc1ccc(S(=O)(=O)N2CCCC(C(=O)N3CCC(Cc4ccccc4)CC3)C2)cc1 (stereo unspecified) was read as 14-3-3 PPI 1.
Screening COCCCNC(=O)c1c[nH]c2ccc(S(=O)(=O)N(C)c3c(C)cccc3C)cc2c1=O returned 14-3-3 PPI -10.
Screening CC1CCCCC1NC(=O)C1(S(=O)(=O)c2ccc(Cl)cc2)CC1 (stereo unspecified) returned 14-3-3 PPI -1.
`NCCNc1ccc2c3c(cccc13)C(=O)N(c1ccc(Cl)cc1)C2=O` gave 14-3-3 PPI 63*.
Screening O=C1C(Sc2nc3ccccc3s2)=CC(=NS(=O)(=O)c2ccccc2)c2ccccc21 returned 14-3-3 PPI -17.
For CCCCC(=O)N1C2=C(C(=O)c3ccccc32)C(c2ccc(Cl)cc2)c2c1n(C)c(=O)n(C)c2=O (stereo unspecified) the results were 14-3-3 PPI 0.
C=CCN(CC=C)C(=O)C[n+]1cccc(C(N)=O)c1 was read as 14-3-3 PPI 1.
For CC(=O)N1CCc2cc(S(=O)(=O)NCCCN3CCN(C)CC3)ccc21 the results were 14-3-3 PPI -7.
COc1ccccc1N1CCN(S(=O)(=O)c2ccc(F)c(C(=O)Nc3ccccc3C(F)(F)F)c2)CC1 was read as 14-3-3 PPI -3.
Nc1c(C(=O)NCCc2ccccc2)sc2nc(-c3ccccc3)cc(C(F)(F)F)c12 was read as 14-3-3 PPI -2.
`CN1CCN(C(=O)c2ccc3c(c2)NC(=O)C(N2CCOCC2)S3)CC1` (stereo unspecified) gave 14-3-3 PPI 4.
Screening COc1ccc(OC)c(S(=O)(=O)Nc2ccc(C(C)=O)cc2)c1 returned 14-3-3 PPI -2.
